Data taken from PubChem BioAssay (Tox21).
Calls of active or inactive are those of the source. The call rests on the fitted dose curve; in most records, active means well fitted curve in the direction sought with a large enough effect in the repeat runs; inconclusive means weak or mixed curves; inactive means flat fitted curve, though single readings scatter.

Assay: qHTS assay to test for compound auto fluorescence at 460 nm (blue) in HepG2 cell free culture (AID 720685)
Conditions: Cell-free culture medium, blue autofluorescence 405/460 nm; series mostly up to 91.3 µM; fluorescence, % of fluorescent control: at the top concentration
Method in brief: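 Compound (23 nL) or DMSO pinned into cell-free MEM with 10% FBS; blue fluorescence read at 405/460 nm excitation/emission, expressed as auto-fluorescence equivalency to triamterene.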
On the % scale 0 is the no-effect control and ±100 the full control effect.

SMILES	fluorescence, % of fluorescent control	outcome
CCCc1nn(C)c2c(=O)[nH]c(-c3cc(S(=O)(=O)N4CCN(C)CC4)ccc3OCC)nc12	0.13% [at 46 µM] (inactive)	
CO[C@@]1(NC(=O)CSC[C@@H](N)C(=O)O)C(=O)N2C(C(=O)O)=C(CSc3nnnn3C)CS[C@@H]21	0.496% [at 46 µM] (inactive)	
CN(C)CCN(C)CCN(C)C	-0.0299% (inactive)	
Cc1ccc(C(=O)Nc2ccc(S(=O)(=O)O)c3cc(S(=O)(=O)O)cc(S(=O)(=O)O)c23)cc1NC(=O)c1cccc(NC(=O)Nc2cccc(C(=O)Nc3cc(C(=O)Nc4ccc(S(=O)(=O)O)c5cc(S(=O)(=O)O)cc(S(=O)(=O)O)c45)ccc3C)c2)c1	0.0618% [at 46 µM] (inactive)	
C=C(C)C(=O)OCCOCCOCCOCCOC(=O)C(=C)C	-0.145% (inactive)	
OCCCCCO	0.0025% [at 95.7 µM] (inactive)	
CO[Si](C)(OC)c1ccccc1	-0.0891% (inactive)	
CC1=NS(=O)(=O)c2cc(Cl)ccc2N1	0.0785% [at 46 µM] (inactive)	
CCOC(=O)CCC(=O)OCC	-0.179% (inactive)	
CC1(C)[C@@H]2CC[C@@]1(C)[C@H](O)C2	-0.0917% (inactive)	
CCCC(C)C(=O)OCC (stereo not given)	0.0782% (inactive)	
CCCCS(=O)(=O)N[C@@H](Cc1ccc(OCCCCC2CCNCC2)cc1)C(=O)O	0.0053% [at 46 µM] (inactive)	
c1coc(CNc2ncnc3nc[nH]c23)c1	-0.0057% (inactive)	
CCOC(=O)COc1cc(-n2ncc(C(F)(F)F)c(C)c2=O)c(F)cc1Cl	-0.152% (inactive)	
CC(C)CCCO	0.0393% (inactive)	
CC(=O)N1C[C@H](O)C[C@H]1C(=O)O	-0.148% [at 46 µM] (inactive)	
O=S(=O)(O)c1cccc2c(S(=O)(=O)O)cccc12	0.0173% (inactive)	
C=CN1CCCCCC1=O	-0.0315% (inactive)	

SMILES	fluorescence, % of fluorescent control	outcome
C[N+]1(C)[C@@H]2CC(OC(=O)[C@H](CO)c3ccccc3)C[C@H]1[C@@H]1O[C@@H]12 (stereo not given in full)	-0.0749% [at 46 µM] (inactive)	
CC(C)C[C@@H](N)C(=O)O	-0.0164% [at 46 µM] (inactive)	
CCCCCCCCCCCCSC	0.106% (inactive)	
C=CCOCC(O)CO (stereo not given)	-0.0495% (inactive)	
CC(=O)Oc1cccc(C)c1	0.0673% [at 46 µM] (inactive)	
CC1=CCC(O)(C(C)C)CC1 (stereo not given)	-0.0221% (inactive)	
CCOC(=O)COC(=O)c1ccccc1C(=O)OCC	0.0416% (inactive)	
COC(=O)Nc1ccc(Cl)c(Cl)c1	0.0972% (inactive)	
CCCCCCC1CCC(=O)O1 (stereo not given)	-0.105% [at 95.7 µM] (inactive)	
CC[C@H]1OC(=O)[C@H](C)[C@@H](O[C@H]2C[C@@](C)(OC)[C@@H](O)[C@H](C)O2)[C@H](C)[C@@H](O[C@@H]2O[C@H](C)C[C@H](N(C)C)[C@H]2O)[C@](C)(OC)C[C@@H](C)C(=O)[C@H](C)[C@@H](O)[C@]1(C)O		inactive
C=CC(C)(CCC=C(C)C)OC(=O)CC (stereo not given)	0.066% (inactive)	
CC(=O)c1ccc2ccccc2c1	0.0846% (inactive)	
CC(C)(C)C(=O)Oc1ccc(S(=O)(=O)Nc2ccccc2C(=O)NCC(=O)O)cc1	0.0153% [at 46 µM] (inactive)	
CC(N)C12CC3CC(CC(C3)C1)C2 (stereo not given)	-0.0359% [at 46 µM] (inactive)	
O=C(O)c1cc(C(=O)O)cc(C(=O)O)c1	-0.169% [at 95.7 µM] (inactive)	
CCC(=O)OCc1ccccc1	0.0328% (inactive)	
CC(C)C1CCC(O)CC1 (stereo not given)	-0.0221% (inactive)	
COc1cc(C(=O)OC(COCCC(C)C)CN2CCOCC2)cc(OC)c1OC (stereo not given)	-0.0046% [at 46 µM] (inactive)	

Assay: qHTS assay to test for compound auto fluorescence at 535 nm (green) in HepG2 cell free culture (AID 720686)
Conditions: Cell-free medium, green autofluorescence 485/535 nm; series mostly up to 91.3 µM; fluorescence, % of fluorescein control: at the top concentration

SMILES	fluorescence, % of fluorescein control	outcome
CCCc1nn(C)c2c(=O)[nH]c(-c3cc(S(=O)(=O)N4CCN(C)CC4)ccc3OCC)nc12	0.0371% [at 46 µM] (inactive)	
CO[C@@]1(NC(=O)CSC[C@@H](N)C(=O)O)C(=O)N2C(C(=O)O)=C(CSc3nnnn3C)CS[C@@H]21	0.0104% [at 46 µM] (inactive)	
CN(C)CCN(C)CCN(C)C	-0.044% (inactive)	
Cc1ccc(C(=O)Nc2ccc(S(=O)(=O)O)c3cc(S(=O)(=O)O)cc(S(=O)(=O)O)c23)cc1NC(=O)c1cccc(NC(=O)Nc2cccc(C(=O)Nc3cc(C(=O)Nc4ccc(S(=O)(=O)O)c5cc(S(=O)(=O)O)cc(S(=O)(=O)O)c45)ccc3C)c2)c1	-0.0473% [at 46 µM] (inactive)	
C=C(C)C(=O)OCCOCCOCCOCCOC(=O)C(=C)C	-0.0149% (inactive)	
OCCCCCO	0.188% [at 95.7 µM] (inactive)	
CO[Si](C)(OC)c1ccccc1	-0.0416% (inactive)	
CCOC(=O)CCC(=O)OCC	-0.0258% (inactive)	
CCCC(C)C(=O)OCC (stereo not given)	-0.0052% (inactive)	
CCCCS(=O)(=O)N[C@@H](Cc1ccc(OCCCCC2CCNCC2)cc1)C(=O)O	-0.127% [at 46 µM] (inactive)	
c1coc(CNc2ncnc3nc[nH]c23)c1	-0.0025% (inactive)	
CCOC(=O)COc1cc(-n2ncc(C(F)(F)F)c(C)c2=O)c(F)cc1Cl	0.0039% (inactive)	
CC(C)CCCO	-0.0088% (inactive)	
CC(=O)N1C[C@H](O)C[C@H]1C(=O)O	0.025% [at 46 µM] (inactive)	
O=S(=O)(O)c1cccc2c(S(=O)(=O)O)cccc12	0.07% (inactive)	
C=CN1CCCCCC1=O	0.0444% (inactive)	
C[N+]1(C)[C@@H]2CC(OC(=O)[C@H](CO)c3ccccc3)C[C@H]1[C@@H]1O[C@@H]12 (stereo not given in full)	-0.0206% [at 46 µM] (inactive)	
CCCCCCCCCCCCSC	-0.0048% (inactive)	
C=CCOCC(O)CO (stereo not given)	-0.0792% (inactive)	
CC(=O)Oc1cccc(C)c1	-0.0116% [at 46 µM] (inactive)	
CC1=CCC(O)(C(C)C)CC1 (stereo not given)	0.0423% (inactive)	
COC(=O)Nc1ccc(Cl)c(Cl)c1	0.0603% (inactive)	
CCCCCCC1CCC(=O)O1 (stereo not given)	0.0264% [at 95.7 µM] (inactive)	
CC[C@H]1OC(=O)[C@H](C)[C@@H](O[C@H]2C[C@@](C)(OC)[C@@H](O)[C@H](C)O2)[C@H](C)[C@@H](O[C@@H]2O[C@H](C)C[C@H](N(C)C)[C@H]2O)[C@](C)(OC)C[C@@H](C)C(=O)[C@H](C)[C@@H](O)[C@]1(C)O		inactive
C=CC(C)(CCC=C(C)C)OC(=O)CC (stereo not given)	0.089% (inactive)	
CC(=O)c1ccc2ccccc2c1	0.0658% (inactive)	
CC(N)C12CC3CC(CC(C3)C1)C2 (stereo not given)	0.0135% [at 46 µM] (inactive)	
CCC(=O)OCc1ccccc1	0.0175% (inactive)	
CC(C)C1CCC(O)CC1 (stereo not given)	0.0239% (inactive)	
